IL-1B inflam inh: qHTS for Inhibitors of Inflammasome Signaling: IL-1-beta AlphaLISA Primary Screen; THP-1 LPS/ATP IL-1B secretion, AlphaLISA, 16 h; hits give low values; activity change, % at 57.5 µM; actives 4.7% (n = 360,000); AID 743279, 2014; in the data active = activity change below about -50%; inconclusive = mostly about -30% to -49%
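Secreted IL-1B measured by AlphaLISA bead assay after 16 h compound exposure of THP-1 cells; compounds (final up to 57.5 uM) added 1 h before LPS (250 ng/mL) and ATP (1.25 mM) stimulation; lower signal means less secretion.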
TGFb inhibitor: qHTS for Inhibitors of TGF-b; Potency, µM (doses to about 46.1 µM), usual class: inhibitors; HepG2 CAGA-GFP TGF-b/SMAD3 reporter, GFP fluorescence, 18 h; TGF-beta stimulated, 500 pg/mL final; actives 1.2% (n = 410,000); AID 588855, 2011; note: nearly all actives have a fitted effect of over 65% in size
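Inhibition was scored as loss of TGF-beta-induced (500 pg/mL final, 18 hours, 37 degrees C) GFP in HEPG2 cells carrying a CAGA-GFP reporter, in DMEM with 1% FBS. Well GFP was summed per cell; Activity was normalised to unstimulated and stimulated DMSO wells, then concentration-response fitting.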
DT40 TDP1 no CPT: qHTS for Inhibitors of human tyrosyl-DNA phosphodiesterase 1 (TDP1): qHTS in cells in absence of CPT; DT40 Tdp1-/- hTDP1 cells, no CPT, ATP luminescence, 48 h; Potency, µM (series often up to 46.2 µM), actives largely listed as inhibitors; actives 15% (n = 420,000); AID 686978, 2013; note: nearly all actives have a fitted effect of over 55% in size
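Growth of hTDP1-complemented DT40 Tdp1-knockout cells is measured by ATP luminescence after at least 48 hr compound exposure at 37 °C, with DMSO substituting for the 20 nM CPT used in the parallel screen.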
DT40 TDP1 CPT: qHTS for Inhibitors of human tyrosyl-DNA phosphodiesterase 1 (TDP1): qHTS in cells in presence of CPT. AID 686979, 2013. actives 12% (n = 420,000). Potency, µM (doses to about 46.2 µM), usual class: inhibitors. chicken DT40 Tdp1-/-;hTDP1 cells + 20 nM CPT, ATP luminescence, 48 h; note: nearly all actives have a fitted effect of over 55% in size
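Chicken DT40 Tdp1-/- cells stably complemented with human TDP1 were seeded at 400 cells/well in medium containing 20 nM camptothecin, exposed to pin-transferred compounds, and grown at 37 °C for at least 48 hr. Viability was read as ATP luminescence.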
TDP1 block: qHTS Assay for Inhibitors of Tyrosyl-DNA Phosphodiesterase (TDP1). Tyrosyl-DNA phosphodiesterase 1 (Homo sapiens), Q9NUW8. recombinant TDP1, AlphaScreen DNA substrate cleavage. Potency, µM (top dose mostly 130 µM), actives largely listed as inhibitors. actives 0.28% (n = 350,000); note: nearly all actives have a fitted effect of over 40% in size
Target sequence (Q9NUW8 whole entry, looked up): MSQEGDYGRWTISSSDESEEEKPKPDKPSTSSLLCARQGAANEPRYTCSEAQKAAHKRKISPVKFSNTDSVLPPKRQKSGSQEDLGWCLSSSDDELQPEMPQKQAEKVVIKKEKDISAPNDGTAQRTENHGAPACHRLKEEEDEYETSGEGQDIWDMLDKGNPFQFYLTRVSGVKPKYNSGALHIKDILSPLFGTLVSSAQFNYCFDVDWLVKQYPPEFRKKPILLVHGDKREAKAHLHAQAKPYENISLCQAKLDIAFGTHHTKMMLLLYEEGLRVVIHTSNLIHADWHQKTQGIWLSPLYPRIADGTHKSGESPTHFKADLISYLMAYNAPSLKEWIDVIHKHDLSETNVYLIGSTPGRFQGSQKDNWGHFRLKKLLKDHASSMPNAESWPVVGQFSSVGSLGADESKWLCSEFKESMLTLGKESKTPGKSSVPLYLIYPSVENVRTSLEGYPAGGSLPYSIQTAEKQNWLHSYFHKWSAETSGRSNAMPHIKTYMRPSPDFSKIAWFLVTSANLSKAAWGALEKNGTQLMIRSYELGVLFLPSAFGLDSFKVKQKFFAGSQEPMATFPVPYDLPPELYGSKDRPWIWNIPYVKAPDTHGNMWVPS
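E. coli-derived human Tdp1, 1 nM final. Cpd preinc 15 min RT; substrate 15 nM final, 5 min RT; AS bead mix 10 ug/ml final, 10 min RT. Signal loss = tyrosine-FITC cleavage. No-enzyme wells = max signal.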
HepG2 tox: qHTS for Inhibitors of TGF-b: Cytotox Counterscreen; HepG2 CAGA-GFP viability, ATP luminescence, 18 h; actives 0.76% (n = 410,000); Potency, µM (series often up to 46.1 µM), hits mostly cytotoxic
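CellTiter-Glo luminescence gave cytotoxicity after 18 hours at 37 degrees C. The cells were HepG2 CAGA-GFP in 1% FBS DMEM, stimulated with 500 pg/mL TGF-beta after compound addition. %Activity was normalised to no-cell wells (complete cell-killing) and DMSO (no toxicity), and curves were fitted and classified.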
Hits are given with their value; i = inactive; ? = inconclusive; nt = no result given; ! = a repeat was not active; [ ] = dose if it differs, or a comment. Shown are actives, neighbours in structure and some others; about 19% of the full set was active somewhere. Unless noted, calls come from the whole dose curve; as a rule, active = well fitted curve in the direction sought with a large enough effect; inconclusive = small, poorly fitted or top-dose-only effect, or another doubt; inactive = no such curve, though single readings can be large; an effect the other way counts as inactive or inconclusive.

SMILES | IL-1B inflam inh | TGFb inhibitor | DT40 TDP1 no CPT | DT40 TDP1 CPT | TDP1 block | HepG2 tox
CCCCn1cnc2c(SCc3ccccc3Cl)nc(N)nc21 | -87.3 | i | ? | i | nt | i
COCCNC(=O)/C(C#N)=C1\N=C(NC(=O)c2cccs2)c2ccccc21 | i | i | i | i | i | i
CCN(CC)c1ccc2c(-c3ccc(S(=O)(=O)O)cc3S(=O)(=O)[O-])c3ccc(=[N+](CC)CC)cc-3oc2c1 | i | i | 7.3µM | ? | nt | i
COc1ccc(NC(=O)c2ccc(NC(=O)c3cccs3)cc2)cc1 | i | i | i | i | nt | i
CCOc1ccc(C(=O)N(Cc2nc(-c3cccc(C)c3)no2)C(C)C)cc1 | nt | ? | ? | 21µM | i | i
CC(=O)Nc1ccc(NC(=O)CCc2c(C)nc3c(c(C)nn3-c3ccc(C)cc3)c2C)cc1 | nt | nt | ? | 15µM | i | i
Cc1nn(CCC(=O)N2CCN(c3ccccc3)CC2)c(C)c1S(=O)(=O)N1CCCC1 | nt | i | ? | 18.4µM | i | i
N#Cc1ccc(S(=O)(=O)N2CCC(Oc3cccc(C(F)(F)F)c3)CC2)cc1 | nt | ? | ? | ? | i | i
CN(CCOc1ccc(C[C@H](Nc2ccccc2C(=O)c2ccccc2)C(=O)O)cc1)c1ccccn1 | nt | nt | i | i | i | nt
O=C(NC(c1ccc(Cl)cc1)c1ccsc1)C1CCN(Cc2cccc(C(F)(F)F)c2)CC1 (centres undefined) | -70 | i | 4.1µM | 4.1µM | nt | i
Cc1ccc(C)c(Cn2c(=O)c3c(nc4n3CCN4c3ccccc3)n(C)c2=O)c1 | nt | i | i | i | i | i
Cc1nn(Cc2ccc(Cl)c(Cl)c2)c(C)c1NC(=O)c1noc2c1CCCCC2 | i | i | 13µM | 12µM | i | i
COCCN(C)Cc1nc(C(c2ccccc2)c2ccccc2)no1 | i | i | i | i | i | i
CCC(=O)NC1=C(Nc2ccc(N)cc2)C(=O)c2ccccc2C1=O | i | i | 8.2µM | ? | nt | i
CCN(c1ccccc1)S(=O)(=O)c1ccc(Cl)c(NC(=O)CN2CCCCCC2)c1 | i | ? | 18µM | 21µM | nt | i
CC[C@H](C)[C@H](NC(=O)[C@H](Cc1ccc(O)cc1)NC(=O)[C@H](Cc1cnc[nH]1)NC(=O)[C@H](CCCNC(=N)N)NC(=O)[C@H](CC(C)C)NC(=O)[C@H](C)NC(=O)[C@H](CO)NC(=O)[C@H](Cc1ccc(O)cc1)NC(=O)[C@H](Cc1ccc(O)cc1)NC(=O)[C@H](CCCNC(=N)N)NC(=O)[C@H](C)NC(=O)[C@H](CCSC)NC(=O)[C@H](CC(=O)O)NC(=O)[C@H](CCC(=O)O)NC(=O)[C@H](C)NC(=O)[C@@H]1CCCN1C(=O)[C@H](C)NC(=O)[C@H](CC(=O)O)NC(=O)[C@H](CCC(=O)O)NC(=O)CNC(=O)[C@@H]1CCCN1C(=O)[C@H](CC(N)=O)NC(=O)[C@H](CC(=O)O)NC(=O)[C@@H]1CCCN1C(=O)[C@H](CCCCN)NC(=O)[C@H](CO)NC(=O)[C@@H]1CCCN1C(=O)[C@@H](N)Cc1ccc(O)cc1)C(=O)N[C@@H](CC(N)=O)C(=O)N[C@@H](CC(C)C)C(=O)N[C@H](C(=O)N[C@H](C(=O)N[C@@H](CCCNC(=N)N)C(=O)N[C@@H](CCC(N)=O)C(=O)N[C@@H](CCCNC(=N)N)C(=O)N[C@@H](Cc1ccc(O)cc1)C(N)=O)[C@@H](C)O)[C@@H](C)CC | nt | nt | nt | nt | i | nt
CCC(=O)N1CCc2cc(Br)cc(S(=O)(=O)N(C)c3ccc(OC)cc3OC)c21 | i | i | 18.4µM | 18.4µM | i | i
CC(C)(C)OC(=O)N1CCC(NC(=O)c2nc[nH]c2C(=O)NCc2ccccc2)CC1 | i | ? | 23µM | ? | i | i
N#C/C(=C\c1cccc([N+](=O)[O-])c1)C(=O)NCC1CCCO1 (centres undefined) | i | i | i | i | i | i
CCOC(=O)C1=C(C)N(C[C@@H]2CC[C@@H](Cc3ccc(-c4ccccc4)cc3)O2)C(=O)NC1C1CC1 (some centres undefined) | i | ? | 21µM | ? | i | i
Cc1cc(NS(=O)(=O)c2ccc(NC(=O)c3ccc([N+](=O)[O-])s3)cc2)nc(C)n1 | -53 | ? | i | i | i | i
COc1ccc(NC2=C(NCCO)C(=O)c3ccccc3C2=O)cc1 | i | i | 15µM | 12µM | i | i
N=c1n(CCN2CCCCC2)c2ccccc2n1CC(=O)c1ccc(Cl)c(Cl)c1 | nt | ? | ? | ? | nt | i
Cc1cccc(Cn2c(=O)c3c(nc4n3CCCN4Cc3ccccc3)n(C)c2=O)c1 | ? | ? | 11.2µM | ? | i | i
COc1ccc(C(O)c2ncc(-c3ccc4ccccc4c3)[nH]2)cc1F (centres undefined) | i | i | ? | ? | nt | i
SMILES | IL-1B inflam inh | TGFb inhibitor | DT40 TDP1 no CPT | DT40 TDP1 CPT | TDP1 block | HepG2 tox
CC(C)C[C@@H](CN1CCC[C@@H]1CN1C(=O)C(=O)NC[C@@H]1Cc1ccc(O)cc1)N1C[C@H](Cc2ccc(O)cc2)N(CC2CCCCCC2)C(=O)C1=O | i | nt | i | i | nt | nt
CCOC(=O)C1CCN(C(=O)c2cccc(S(=O)(=O)N3CCc4ccccc43)c2)CC1 | i | i | ? | ? | i | i
Cc1cc(NC(=O)CCNS(=O)(=O)c2cc(Br)cnc2N)ccc1Br | i | 11.2µM | i | i | i | i
Cc1ccc(/C=C/c2ccc3cccc(O)c3n2)s1 | i | i | 16µM | ? | i | i
CCOc1ccccc1C(=O)Nc1ccc2nc3n(c(=O)c2c1)CCCCC3 | i | i | 2.59µM | ? | i | i
CC(=O)Nc1sc(C)c(C)c1C(=O)OCC(=O)N(CC(C)C)c1c(N)n(Cc2ccccc2)c(=O)[nH]c1=O | i | i | 5.8µM | 23µM | i[0.505 µM] | i
COc1ccccc1N(C)S(=O)(=O)c1ccc(C(=O)OCC(=O)N2CCC2)cc1 | i | i | ? | ? | i | i
COc1cc2nc(CN(C)Cc3nc4ccccc4c(=O)[nH]3)[nH]c(=O)c2cc1OC | i | i | 13µM | 13µM | i | i
O=C(Nc1ccc(Nc2ccccc2)cc1)C1CC1 | i | i | 6.5µM | 7.3µM | i | i
O=C(Nc1cccc(-n2cnnn2)c1)c1cnccc1Cl | i | i | i | i | i | i
CC(Oc1ccc(Cl)cc1Cl)c1nc(-c2ccc(NC(=O)c3cccnc3)cc2)no1 (centres undefined) | i | ? | 5.8µM | 5.8µM | i | i
CC(C)c1ccccc1OCCNC(=O)c1cccnc1 | i | i | 21µM | 18µM | i | i
COc1ccc(CNC(=O)N2CCN(c3cccc(Cl)c3)CC2)cc1OC | i | i | ? | ? | i | i
Cc1ccc(/C=[N+](\[O-])c2ccc(N(C)C)cc2)c2nsnc12 | -99.5 | 7.94µM | 16.4µM | 7.31µM | i | 14.1µM
S=C(NCCc1ccccc1)N/N=C/c1ccc(Cl)cc1 | i | ? | ? | ? | nt | i
Cc1ccc(OCc2ccc(C(=O)Nc3cc(C)on3)o2)c([N+](=O)[O-])c1 | i | i | i | ? | i | i
Cn1c(=O)c(/C=C/c2ccccc2)nc2ccccc21 | i | i | 16.4µM | ? | nt | i
Cc1ccc(S(=O)(=O)N(C)C)cc1NC(=S)N1CCN(Cc2ccc3c(c2)OCO3)CC1 | i | i | 16µM | 15µM | i | i

Screens deposited in PubChem by National Center for Advancing Translational Sciences (NCATS).
